PNC assembly inh: High Content Assay for Compounds that inhibit the Assembly of the Perinucleolar Compartment; PC3M PTB-GFP, PNC prevalence imaging, 16 h; hits give low values; activity change (PNC), negative = inhibition, % at 10 µM; 140,000 compounds, 3.1% hits;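 active = readout at or below -70, meaning at least 70% loss of cells showing the perinucleolar compartment, a nuclear body marking cancer cells; inconclusive = readout between -30 and a set limit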
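Compounds are pinned in duplicate onto adhered PC3M cells stably expressing GFP-tagged PTB and incubated 16 h at 37 C. Cells are then fixed, nuclei stained with Hoechst, and PNC-positive cells counted.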
ALDH1A1 block: qHTS Assay for Inhibitors of Aldehyde Dehydrogenase 1 (ALDH1A1). Aldehyde dehydrogenase 1A1 (Homo sapiens), P00352. Purified ALDH1A1, NADH fluorescence, propionaldehyde substrate. Potency, µM (series often up to 75.3 µM), usual class: inhibitors. 220,000 compounds, 7.3% hits
IMPase inh: qHTS Assay for Identifying the Cell-Membrane Permeable IMPase Inhibitors; Inositol monophosphatase 1 (Rattus norvegicus), P97697; CHO-M1 cells, IP1 accumulation, HTRF TR-FRET ratio; inhibition (IP1 accumulation), % at 46.1 µM; 120,000 tested, under 10 active; AID 901, 2007; active = well fitted curve in the direction sought with a large enough effect in the signal ratio, not every such curve was filed as active; inconclusive = small, poorly fitted or top-dose-only effect, or a change in a side signal; inactive = no such curve, though single readings can be large or run the other way; the % refers to the signal ratio;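 note: cells stimulated with carbachol in lithium chloride buffer; higher means more IMPase inhibition seen as more IP1 and lower FRET ratio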
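CHO-M1 cells (CHO stably expressing M1 receptor), compound up to 46 uM final, stimulated with carbachol (50 uM as added) in buffer with 50mM LiCl, pH 7.4, 30 min at 37C. Cytosolic IP1 read by TR-FRET; AC50 from Hill fits.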
IMPase Li cell: qHTS Assay for Identifying the Cell-Membrane Permeable IMPase Inhibitors: Potentiation with Lithium; CHO-M1 cells, IP1 TR-FRET (IP-One), carbachol + lithium; Potency, µM (series often up to 59.4 µM), hits mostly inhibitors; 210,000 compounds, 0.35% hits; active = well fitted curve in the direction sought with a large enough effect; inconclusive = small, poorly fitted or top-dose-only effect, or another doubt; inactive = no such curve, though single readings can be large; an effect the other way counts as inactive or inconclusive;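 note: IP1 builds up when IMPase is blocked and the TR-FRET signal falls; nearly all actives have a fitted effect of over 50% in size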
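Steps: plate 2000 CHO-M1 cells per well and culture 16–30 h; add compound and lithium; incubate 30 min, 37C; add d2-IP1 tracer and Eu cryptate anti-IP1 antibody in lysis buffer; read after 10 min at room temperature.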
HPGD block: qHTS Assay for Inhibitors of HPGD (15-Hydroxyprostaglandin Dehydrogenase); 15-hydroxyprostaglandin dehydrogenase [NAD(+)] (Homo sapiens), P15428; purified HPGD, NADH fluorescence kinetic, PGE2 substrate; Potency, µM, most hits filed as inhibitors; 150,000 compounds, 4.3% hits; AID 894, 2007
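NADH formation kinetics: reaction with 30 uM PGE2 and 1 mM NAD+ (final), 20 nM enzyme, Tris-HCl pH 8 with Tween 20, after 15 min compound preincubation at room temperature. Fluorescence change, last versus first of five reads.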
ALOX12 inhib: qHTS Assay for Inhibitors of 12-hLO (12-human lipoxygenase); purified 12-hLO, xylenol orange hydroperoxide absorbance; Potency, µM (highest dose often 57.1 µM), actives largely listed as inhibitors; 150,000 compounds, 0.12% hits; AID 1452, 2008; active = well fitted curve in the direction sought with a large enough effect; inconclusive = small, poorly fitted or top-dose-only effect, or another doubt; inactive = no such curve, though single readings can be large; an effect the other way counts as inactive or inconclusive; note: nearly all actives have a fitted effect of over 55% in size
Target sequence (P18054 whole entry, looked up): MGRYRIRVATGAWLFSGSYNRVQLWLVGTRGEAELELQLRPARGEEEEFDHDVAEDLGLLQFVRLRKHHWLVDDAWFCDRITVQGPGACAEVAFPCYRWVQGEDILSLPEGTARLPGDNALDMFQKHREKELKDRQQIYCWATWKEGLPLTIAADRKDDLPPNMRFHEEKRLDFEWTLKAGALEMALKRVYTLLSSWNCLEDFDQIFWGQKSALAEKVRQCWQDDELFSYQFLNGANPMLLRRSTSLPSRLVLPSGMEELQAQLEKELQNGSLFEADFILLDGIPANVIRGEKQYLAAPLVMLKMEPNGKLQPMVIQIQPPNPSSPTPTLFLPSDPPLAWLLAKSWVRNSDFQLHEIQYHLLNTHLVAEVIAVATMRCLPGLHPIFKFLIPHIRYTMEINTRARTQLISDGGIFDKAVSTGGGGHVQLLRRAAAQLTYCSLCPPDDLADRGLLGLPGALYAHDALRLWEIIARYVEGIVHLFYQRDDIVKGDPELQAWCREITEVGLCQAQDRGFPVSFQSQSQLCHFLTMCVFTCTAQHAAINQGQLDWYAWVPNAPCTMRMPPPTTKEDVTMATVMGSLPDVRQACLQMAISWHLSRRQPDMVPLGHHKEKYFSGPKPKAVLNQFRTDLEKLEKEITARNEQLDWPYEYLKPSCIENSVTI
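Hydroperoxide formation by human 12-lipoxygenase from 40 uM arachidonic acid was followed colorimetrically via ferric-xylenol orange complex, using the 573/405 nm absorbance ratio. Enzyme concentration was 150 nM, with 30 min reaction at room temperature.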
A number is an active result; 0 = inactive; ? = inconclusive; - = no result given; [ ] = dose if it differs, or a comment. In the library only some 11% were active in any assay of this set; here they are far more common. Unless noted, calls come from the whole dose curve; as a rule, active = well fitted inhibition curve with a large enough effect (not every such curve was filed as active); inconclusive = small, poorly fitted or top-dose-only effect, or another doubt; inactive = no such curve, though single readings can be large or run the other way.

SMILES	PNC assembly inh	ALDH1A1 block	IMPase inh	IMPase Li cell	HPGD block	ALOX12 inhib
CCc1cc2c(nc1CC)CCN(CC/C(C)=N/OCC[C@@H]1C=C[C@H](OC(C)=O)[C@H](COC(C)=O)O1)C2	-	0[13.5 µM]	-	-	-	-
CC(C)C(=O)NC(=S)/C=C1/N(C)c2ccccc2C1(C)C	-	8.9µM	-	0	-	-
CC1=NNC(=O)C1C(c1ccccc1)C1C(=O)NN=C1C (stereo unspecified)	-	32µM	-	0	-	-
O=C(COc1ccc(/C=N/NC(=O)c2cc3ccccc3o2)cc1Cl)Nc1ccccc1	-119	?	0	0	?	0
N#Cc1ccc(CN2CCCC3(CCN(C(=O)c4cccc(F)c4)CC3)C2)cc1	-	?	-	0	0	0
Cc1cc([N+](=O)[O-])nn1CC(=O)Nc1nccs1	-89.2	0	-	0	0	0
Cn1cccc1C(=O)N1CCC2(CC1)CN(C(=O)Nc1cccc(C#N)c1)C2	-	28µM	-	?	0	0
COc1cccc(/C=N/NC(=O)c2cc3cc([N+](=O)[O-])ccc3s2)c1O	?	0	-	0	28µM	0
N#CCCn1c(=O)c(-c2ccc(Cl)cc2)nc2cnc(Nc3ccccc3)nc21	-	0	-	0	-	-
O=C(CSc1ccccc1C(=O)NCc1ccccc1)NC1CCCCCCC1	0	0	?	0	20µM	0
O=C(O)Cc1coc2ccc3ccccc3c12	-	0	-	0	-	-
Cc1ccccc1CSCC(Nc1ccc(C(=O)O)cc1[N+](=O)[O-])C(=O)O (stereo unspecified)	?	15.8µM	0	0	0	0
Cc1noc(C)c1C(=O)N1CCC[C@@]2(CCN(Cc3cc(C(F)(F)F)cc(C(F)(F)F)c3)C2)C1	-	0	-	0	0	0
O=C(NCc1ccco1)C(c1cccs1)N(Cc1ccccc1)C(=O)Cn1nnc2ccccc21 (stereo unspecified)	?	0	0	0	0	0
O=C1CC(N2CCOCC2)C(=O)N1c1cccc(Cl)c1 (stereo unspecified)	0	?	0	0	0	0
COc1cc(NS(=O)(=O)c2ccc(NC(=S)NC(=O)C3CCCC3)cc2)nc(OC)n1	?	25µM	0	0	0	?
CC(=O)c1cccc(-n2c(CCC(=O)O)ccc2-c2cccs2)c1	0	7.94µM	0	0	0	0
C/C(=N\N=C1\NC(=O)CC(C(=O)O)S1)c1cccs1 (stereo unspecified)	-106	0	0	0	0	0
CCCCC(=O)Nc1cc2nn(-c3ccc(OC)cc3)nc2cc1C	0	?	0	?	?	0
CCn1c(=O)[nH]c2ccccc21	-	0	0	0	0	0
COc1ccc([C@@H](Nc2ncccn2)c2cc3c(cc2O)OCO3)cc1	-	0[13.5 µM]	-	0	0	0[11.4 µM]
Cc1cnc(C(=O)OCC(=O)NC(C)CCc2ccccc2)cn1 (stereo unspecified)	-	0	-	?	-	-
Cn1c(=O)oc2cc(S(=O)(=O)N3CCCC(C(=O)N4CC=C(c5ccccc5)CC4)C3)ccc21 (stereo unspecified)	?	?	0	0	14.1µM	0
CC(=O)Nc1nc(NC(C)=O)c2[nH]c(CO)nc2n1	-	0[13.5 µM]	-	0	0	0[11.4 µM]
CCOc1ccc(N2C(=O)C3C(c4ccccc4F)NN(C(=O)c4ccc(C)cc4)C3C2=O)cc1 (stereo unspecified)	0	0	-	0	0	0
SMILES	PNC assembly inh	ALDH1A1 block	IMPase inh	IMPase Li cell	HPGD block	ALOX12 inhib
CCOc1ccc(C(=O)N/N=C/c2ccccc2[N+](=O)[O-])cc1	0	0	-	0	0	0
COc1ccc(N=Nc2nc3cc(Br)c(Br)cc3n2C)c(OC)c1	0	0	0	0	7.9µM	0
COc1ccc(COC(=O)N/N=C2/C[C@@H](O)[C@@H](O)[C@@H]3[C@@H]4C(=O)N(C5CCCCC5)C(=O)[C@H]4CC[C@H]23)cc1	-	0[13.5 µM]	-	-	-	-
CC(NC(=O)/C(C#N)=C/c1ccc(Cl)c([N+](=O)[O-])c1)c1ccccc1 (stereo unspecified)	-100.0	0	-	0	0	0
Cc1nc(C)c(C(=O)Nc2ccc(Oc3ccccc3)cc2)o1	?	32µM	0	0	0	0
O=C(C[n+]1cccc(NC(=O)c2ccccc2)c1)c1cccc([N+](=O)[O-])c1	-	9.46µM	-	0	-	-
Cc1ccc(NC(=O)CSc2ncn(-c3ccccc3)n2)cc1C	0	0	-	0	0	0
Cc1ccc(C)c(NC(=S)Nc2cccc3cnccc23)c1	-	8.9µM	-	0	-	-
COc1ccc(NC(=O)Cn2ncc(Cl)c(Cl)c2=O)cc1S(=O)(=O)N1CCOCC1	0	11µM	-	0	0	0
Cc1cc(/C=C2/C(=N)N3C(c4ccccc4)=CSC3=NC2=O)c(C)n1-c1ccccc1	0	0	0	0	0	0
Cc1ccc(NC(=O)CCS(=O)(=O)c2cc(Br)cc3c2N(C(=O)C2CC2)CC3)cc1	-	-	0	-	-	-
O=C(CCC(=O)OCC(=O)c1ccc(Cl)cc1)Nc1ccc(Oc2ccccc2)cc1	-	-	0	-	-	-
CCOC(=O)/C(=N/Nc1ccccc1)Sc1nnnn1-c1ccc(C)cc1	?	7.08µM	-	0	0	0
COc1cccc(CN2CCNC(=O)C2CC(=O)NCCn2cccn2)c1OC (stereo unspecified)	-	0	-	0	-	-
Cc1ccc2nc(Cl)c(CNCc3ccccc3)cc2c1	-	0	-	0	-	-
O=C(C[n+]1cn(C(F)F)c2ccccc21)c1ccc(Br)cc1	-	8.9µM	-	0	-	-
CC(NC(=O)C1CCC1)c1ccc(Cl)cc1 (stereo unspecified)	0	0	0	0	14.1µM	0
COC(=O)/C=C1\SC(N2CCOCC2)=C(c2ccc(OC)cc2)C1=O	-	7.94µM	-	0	-	-
CCCCn1cnc2c(oc3nc4c(cc32)CCCC4)c1=O	-	1.3µM	-	-	-	-
